Assay outcomes deposited in PubChem by several laboratories.
CYP2C9 inhib – blockers of cytochrome P450 2C9 activity – biochemical, luminescence, ADME assay, primary screen; P11712; CYP2C9 Supersomes, luciferin-H conversion; inhibition, % at 5 µM; 20% of 96,000 active;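 active means blocking of liver enzyme CYP2C9 beyond about 50% at 5 µM, limit read from the data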
Cav32 inh – Cav3.2 calcium influx blockers – cell-based, Fluo-4 calcium fluorescence, FDSS, MLSMR library, primary screen | Voltage-dependent T-type calcium channel subunit alpha-1H (Homo sapiens), O95180 | Cav3.2-expressing cells; stronger effect = lower value | B-score at 10 µM | 4% of 100,000 active | AID 449739, 2010;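 active means single-dose well whose peak fluorescence ratio is a statistical outlier from its plate by either plate-standardised score or position-corrected B-score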
CYP2C19 inhib – blockers of cytochrome P450 2C19 activity – biochemical, luminescence, ADME assay, primary screen; P33261; CYP2C19 Supersomes, luciferin-H EGE luminescence, 30 min; inhibition, % at 5 µM; 21% of 96,000 active;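 active means CYP2C19 inhibition above a set limit at 5 µM in the primary screen, cut at about 50% in these data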
CYP2C19 activ – human CYP2C19 activators, primary screen, biochemical, luminescence; 96,000 tested, under 10 active; AID 1025, 2008; activation factor at 5 µM; recombinant CYP2C19, luciferin-H EGE luminescence; stronger effect = higher value; 0 = fully inhibited enzyme, 1 = untreated enzyme; Cytochrome P450 2C19 (Homo sapiens), P33261;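 active means activation factor of at least 2 at 5 µM in the primary screen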
CYP2C9 act – human CYP2C9 activators, primary screen, biochemical, luminescence; Cytochrome P450 2C9 (Homo sapiens), P11712; recombinant CYP2C9, luciferin-H conversion; stronger effect = higher value; factor 1 = untreated enzyme, 0 = blocked; activation factor at 5 µM; 1.4% of 96,000 active; AID 1024, 2008;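 active means activation factor of 2 or more for CYP2C9 at a 5 µM dose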
Numbers stand for hits; i = inactive; nt = no result given. This is a sample that favours compounds with a hit; in the whole collection about 27% have one here.

SMILES	CYP2C9 inhib	Cav32 inh	CYP2C19 inhib	CYP2C19 activ	CYP2C9 act
CCOC(=O)C1CCCCN1Cc1cccc(OC)c1OC (stereo not given)	i	i	i	i	i
CCOc1ccc(-n2c(N)c(C(=O)NCc3ccco3)sc2=S)cc1	57	i	i	i	i
CCS(=O)(=O)c1ccc2c(c1)N(S(C)(=O)=O)CC(C(=O)NCCOC)O2 (stereo not given)	i	i	i	i	i
CCC1CCCCN1C(=O)CCCOc1ccccc1 (stereo not given)	i	i	50	i	i
CCOC(=O)c1c(NC(=O)c2ccoc2C)sc(C)c1C	i	i	i	i	i
COc1cccc2c1OC1(C)CC2NC(=O)N1c1cccc(C(=O)Nc2ccc3c(c2)OCCO3)c1 (stereo not given)	72	i	i	i	i
CCOC(=O)N1CCC(NC(=O)CCc2c(C)nc3ncnn3c2C)CC1	i	i	i	i	i
COC(=O)c1sc(S(=O)(=O)N2CCCCC2C(=O)O)c(C(=O)OC)c1C (stereo not given)	i	i	i	i	i
COC(=O)N[C@H](CC(C)=O)c1cccc(C(F)(F)F)c1	nt	i	nt	nt	nt
COc1cccc(N/C=C(\C#N)c2ccc(OCCCF)cc2)c1	i	i	i	i	i
COc1cccc(NC(=O)CSc2nc3c(c(-c4ccco4)c2C#N)CCCC3)c1	52.8	i	i	i	i
COc1ccccc1N(CC(=O)Nc1ccccc1C(=O)NC(C)C)S(C)(=O)=O	i	i	i	i	i
CCCc1ccc(Oc2c(-c3ccc(O)c(C)c3O)n[nH]c2C)cc1	98	i	100	i	i
Cc1nn(Cc2ccc(Cl)cc2Cl)c(C)c1NC(=O)c1ccc(COc2cc(Cl)ccc2Cl)o1	i	-5.2	i	i	i
CC(c1ccccc1)N1CCn2c(nc3cc(NC(=O)c4cccs4)ccc32)C1 (stereo not given)	84	i	i	i	i
Cc1cc(NC(=O)CCC(=O)N(c2ccc(F)cc2)C(C(=O)NC2CCCC2)c2ccncc2)no1 (stereo not given)	i	nt	i	i	i
O=S(=O)(NCc1csc(-c2cccnc2)n1)c1ccc(Cl)s1	62.4	i	75.9	i	i
COc1cccc(C2CC(c3cccc(Br)c3)n3ncnc3N2)c1 (stereo not given)	i	i	64	i	i
CCOC(=O)N1CCN(C(=O)CN(C)S(=O)(=O)c2ccc(OC)c(OC)c2)CC1	i	i	i	i	i
CCCc1nnc(NC(=O)CSc2ncn[nH]2)s1	i	i	i	i	i
O=C(Nc1ccc(Cl)cn1)C1CCCN1S(=O)(=O)c1ccc(Cl)cc1 (stereo not given)	73.5	i	i	i	i
CCCCC(=O)NC(c1cccc([N+](=O)[O-])c1)c1c(OC(C)=O)ccc2ccccc12 (stereo not given)	nt	-7.7	nt	nt	nt
O=S(=O)(NCc1ccccc1)c1cccc2cccnc12	78	nt	79	i	i
O=C(Cc1ccccc1)Nc1ccc2oc(-c3ccncc3)nc2c1	i	i	i	i	i
COc1nn(C(C)C(=O)N2N=C(C(F)F)CC2(O)C(F)F)cc1[N+](=O)[O-] (stereo not given)	nt	i	nt	nt	nt
SMILES	CYP2C9 inhib	Cav32 inh	CYP2C19 inhib	CYP2C19 activ	CYP2C9 act
O=C(Nc1ccc2c(c1)OCO2)c1ccc(Cl)s1	62	i	81	i	i
CCOc1ccc(CC2c3cc(OCC)c(OCC)cc3CCN2C(=O)c2cc(OC)c(OC)c(OC)c2)cc1OCC (stereo not given)	59.5	i	65.1	i	i
O=C(c1ccco1)N1CCN(c2ncnc3c(-c4ccccc4)nsc23)CC1	i	i	i	i	i
CC1CCCCC1NC(=O)c1ccc(N2CCCC2=O)cc1 (stereo not given)	i	-5.13	i	i	i
CC(C)OCCCNc1nc2c([nH]1)c(=O)n(C)c(=O)n2C	i	i	i	i	i
CSCC[C@H](NC(=O)c1nn(C)c(=O)c2ccccc12)c1nc2ccccc2[nH]1	94	i	i	i	i
CC(=O)OC1COC(n2ccc3cc([N+](=O)[O-])ccc32)C(OC(C)=O)C1OC(C)=O (stereo not given)	nt	i	nt	nt	nt
COc1ccc(CNC(=O)COc2ccc(S(=O)(=O)NC(C)C)cc2)cc1	86	i	68	i	i
CCCc1nn2c(=O)c(C(c3cccc(Cl)c3)c3c(O)nc4sc(CCC)nn4c3=O)c(O)nc2s1	i	i	i	i	i
COc1cc(NC(=O)COC(=O)[C@@H]2CCCN2S(=O)(=O)c2ccc(Cl)cc2)cc(OC)c1OC	72	i	i	i	i
COc1ccc(C2Nc3ccc4ccccc4c3-c3c2c(=O)oc2ccccc32)cc1 (stereo not given)	83	nt	i	i	i
O=C(CSc1cccs1)Nc1ccc2ccccc2c1	64	-5.3	60	i	i
O=C(COC(=O)c1ccccc1NCc1ccco1)Nc1ccc2c(c1)OCO2	i	i	i	i	i
COc1ccc(C(C)=O)c2c(O)cccc12	i	i	87	i	i
Cn1c(Cl)c(C(=O)Nc2ccc(Cl)cc2)c2ccccc21	i	i	i	i	i
CC1(C)CC(=O)C2=C(C1)OC1=C(C(=O)CC(C)(C)C1)C2c1ccccc1	i	i	i	i	i
COc1ccc(Cn2nnnc2C(c2ccccc2Cl)N2CCN(C3CCCC3)CC2)cc1 (stereo not given)	i	i	78.0	i	i
Cc1cccn2c(=O)c3cc(C(=O)N4CCN(C(=O)c5ccco5)CC4)n(C)c3nc12	i	nt	i	i	i
O=C1CCCC2=C1C(c1ccncc1)c1c(nc(SCc3ccccc3)[nH]c1=O)N2 (stereo not given)	90	nt	87	i	i
COc1cccc(N2CCN(C(=O)c3ccc(N4C(=O)NC5CC4(C)Oc4ccccc45)cc3)CC2)c1 (stereo not given)	i	nt	i	i	i
CCOCCCNC(=O)C1CCN(S(=O)(=O)N2CC(C)CC(C)C2)CC1 (stereo not given)	i	i	i	i	i
Cc1cc(NC(=O)c2cc3ccccc3oc2=O)no1	i	i	i	i	i
COCCn1nnnc1C(c1cccc(C#N)c1)N1CCCCCC1 (stereo not given)	i	i	68	i	i
Cc1ccc(CNC(=O)CCS(=O)(=O)c2cccc3nonc23)cc1	i	i	i	i	i
CCN(CC)S(=O)(=O)c1cccc(C(=O)NCCc2ccccc2)c1	nt	i	nt	nt	nt
O=C(NCCNC(=O)c1cc(OCC(F)(F)F)ccc1OCC(F)(F)F)Nc1ccc(Cl)cc1	i	-4.1	i	i	i
COC(=O)CSc1nnc([C@H](CC(C)C)NC(=O)OC(C)(C)C)o1	i	i	66	i	i
COc1cc(NC(=O)C2CCCN(c3ncccn3)C2)cc(OC)c1 (stereo not given)	nt	i	nt	nt	nt
Cn1cnnc1SCC(=O)c1ccc2c(c1)CCCC2	i	i	i	i	i
c1ccc(-c2cn3c4c(sc3n2)CCCC4)cc1	i	i	57	i	i
